IMPase Li inh = membrane-permeable IMPase blocker, potentiated with lithium | CHO-M1 cells, IP1 TR-FRET (IP-One), carbachol + lithium | Potency, µM (top dose mostly 59.4 µM), without a hit: top-dose activity, negative = IMPase inhibition, usual class: inhibitors | 210,000 compounds, 0.35% hits | AID 1457;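 also: IP1 builds up when IMPase is blocked and the TR-FRET signal falls; potency is read from the fitted curve at half-maximal effect; plate controls were basal vehicle for no effect and high inhibitor control for full effect; nearly all actives have a fitted effect of over 50% in size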
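Steps: plate 2000 CHO-M1 cells per well and culture 16–30 h; add compound and lithium; incubate 30 min, 37C; add d2-IP1 tracer and Eu cryptate anti-IP1 antibody in lysis buffer; read after 10 min at room temperature.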
IMPase cell inh = membrane-permeable compound that blocks inositol monophosphatase. P97697. CHO-M1 cells, IP1 accumulation, HTRF TR-FRET ratio. inhibition (IP1 accumulation), % at 46.1 µM. 120,000 tested, under 10 active; active = well fitted curve in the direction sought with a large enough effect in the signal ratio, not every such curve was filed as active; inconclusive = small, poorly fitted or top-dose-only effect, or a change in a side signal; inactive = no such curve, though single readings can be large or run the other way; the % refers to the signal ratio;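 also: cells stimulated with carbachol in lithium chloride buffer; plate controls were DMSO basal wells for no effect and reference inhibitor wells for full effect; higher means more IMPase inhibition seen as more IP1 and lower FRET ratio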
Target sequence (P97697 whole entry, looked up): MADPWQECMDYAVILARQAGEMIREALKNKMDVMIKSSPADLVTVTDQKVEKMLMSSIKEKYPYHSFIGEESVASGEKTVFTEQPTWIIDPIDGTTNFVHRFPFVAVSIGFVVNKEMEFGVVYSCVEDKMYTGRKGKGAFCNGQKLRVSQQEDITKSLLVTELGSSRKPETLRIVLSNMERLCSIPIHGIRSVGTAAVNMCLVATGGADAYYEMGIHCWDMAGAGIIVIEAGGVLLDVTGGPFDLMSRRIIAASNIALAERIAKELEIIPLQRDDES
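CHO-M1 cells (CHO stably expressing M1 receptor), compound up to 46 uM final, stimulated with carbachol (50 uM as added) in buffer with 50mM LiCl, pH 7.4, 30 min at 37C. Cytosolic IP1 read by TR-FRET; AC50 from Hill fits.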
NPSR antag = neuropeptide S receptor (human) antagonism, cAMP; Q6W5P4; CHO-NPSR cells, cAMP TR-FRET, antagonist mode; Potency, µM (top dose mostly 38.3 µM), without a hit: at the highest dose activity change, negative = inhibition, usual class: inhibitors; 220,000 compounds, 1% hits; AID 1461; also: potency is read from the fitted curve at half-maximal effect; nearly all actives have a fitted effect of over 50% in size
Target sequence (Q6W5P4 whole entry, looked up): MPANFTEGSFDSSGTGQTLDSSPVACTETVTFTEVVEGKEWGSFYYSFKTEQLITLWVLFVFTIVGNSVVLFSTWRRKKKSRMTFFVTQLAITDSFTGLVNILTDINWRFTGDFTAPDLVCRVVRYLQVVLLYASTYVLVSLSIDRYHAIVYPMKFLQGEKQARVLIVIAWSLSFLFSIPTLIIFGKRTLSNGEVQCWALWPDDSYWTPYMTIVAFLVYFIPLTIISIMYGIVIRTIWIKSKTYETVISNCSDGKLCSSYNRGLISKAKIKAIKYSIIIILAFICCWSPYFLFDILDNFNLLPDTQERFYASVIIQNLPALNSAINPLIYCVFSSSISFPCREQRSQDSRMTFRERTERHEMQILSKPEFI
* hit, by the source's call; u = inconclusive; x = no result shown; ! = a repeat was not active; [ ] = dose if it differs, or a comment. This excerpt belongs to a sample that is enriched for hits. Unless noted, calls follow the shape of the dose curve; as a rule, active = well fitted curve in the direction sought with a large enough effect; inconclusive = small, poorly fitted or top-dose-only effect, or another doubt; inactive = no such curve, though single readings can be large; an effect the other way counts as inactive or inconclusive. Unless noted, % is scaled to controls: 0 for no effect and ±100 for the full control effect.

SMILES | IMPase Li inh | IMPase cell inh | NPSR antag
O=C1C2C3C=CC(CO)(O3)C2C(=O)N1c1ccccc1-c1ccccc1 (centres undefined) | 14.7%[38.3 µM] | 14.8 | 6.31µM*
Cc1ccc(C2(c3noc(CN(C)Cc4cccnc4)n3)CCCC2)cc1 | 12.8% | x | 28.3%
Cc1ccc(/C=C2\C(=O)ON=C2c2ccccc2)o1 | -2.5% | x | -9.9%
CC(C)Sc1nc(SCC(=O)O)c2c3c(sc2n1)COC(C)(C)C3 | x | x | 48.7%
C[C@H]([C@H](C)N1CC(=O)NC(=O)C1)N1CC(=O)NC(=O)C1 | -0.1% | x | x
Cc1ccc(NS(=O)(=O)c2cccc(C(=O)NCC3(N(C)C)CCCCC3)c2)cc1 | 1.3% | x | 10µM*
CN(C)c1ccc(-c2nn3c(-c4ccc(Cl)cc4Cl)nnc3s2)cc1 | 13.4%[38.3 µM] | -6.0 | -5.6%[46.1 µM]
Cc1cccc(CNc2ncncc2-c2cccc(C#N)c2)c1 | 15.2% | x | x
O=C(Nc1nnc(SCc2c(Cl)cccc2Cl)s1)c1ccc2ncsc2c1 | 7.8% | x | 28.9%
CCOc1ccc(NC(=O)NC(=O)N(C(C)C)S(C)(=O)=O)cc1 | -2.6% | x | 3.9%
Cc1ccc(C)c(NC(=S)NC(NC(=O)N(C)C)C(Cl)(Cl)Cl)c1 (centres undefined) | 3.5% | 1.1 | -18.7%[46.1 µM]
CC(=O)N=c1sc2nc3ccccc3nc2n1N(C(C)=O)C(C)=O | 12.6µM* | u | 12.6µM*
N#Cc1c(NC(=O)c2ccccc2Cl)n(Cc2ccccc2)c2nc3ccccc3nc12 | 9.2% | 0.3 | -8.8%
Nc1nc(N)c2nc(-c3ccccc3)c(N)nc2n1 | 12.6µM*! | -29.3 | -5.1%
c1ccc(-c2nc3ccccc3s2)nc1 | -19.9%[38.3 µM] | -5.5 | -9.2%[46.1 µM]
CN1[C@@H]2CC(OC(=O)[C@@H](CO)c3ccccc3)C[C@H]1[C@H]1O[C@H]12 (some centres undefined) | x | 17.6 | x
O=C(O)CC[P+](c1ccccc1)(c1ccccc1)c1ccccc1 | 6.4% | x | x
Nc1c(S(=O)(=O)c2cccs2)c2nc3ccccc3nc2n1/N=C/c1cccc(O)c1 | 23.8%[38.3 µM] | 5.6 | 7.94µM*
Cc1cc(C)cc(Oc2nc3c(C)cccn3c(=O)c2/C=C(\C#N)c2nc3ccccc3s2)c1 | x | -2.7 | x
COC(=O)c1c(NC(=O)/C=C/C(=O)O)sc(C)c1-c1ccc(C(C)C)cc1 | 1.2% | x | 12.6µM*
COc1cc(NS(=O)(=O)c2ccc(NC(=S)NC(=O)/C=C/c3ccco3)cc2)ncn1 | -4.8% | x | 10µM*
CC(=O)/C=C(\C)Nc1ccc(-c2cnc(-c3ccccc3)o2)cc1 | 8.91µM* | u | 9.5%[7.67 µM]
CCCC(=O)Nc1nc(C)c(C(C)=O)s1 | 8.91µM* | x | 14.6%
Cc1ccc(N2CSC3=C(C#N)C(c4cccs4)CC(=O)N3C2)cc1 (centres undefined) | -29.0%[38.3 µM] | -9.8 | -0.5%[46.1 µM]
COC(=O)C1=C(C(=O)OC)SC(=C2C(=S)C(C)(C)N(C(=O)C3CC3)c3ccccc32)S1 | 43.0%[38.3 µM] | 2.8 | 12.6µM*
SMILES | IMPase Li inh | IMPase cell inh | NPSR antag
O=S(=O)(O)c1ccc2c(N=Nc3c(O)ccc4ccccc34)cccc2c1 | 1.8% | x | x
c1ccc(N2CCN(Cc3ccnc4ccccc34)CC2)cc1 | 31.9%[38.3 µM] | 11.3 | 27.5%[46.1 µM]
CCN1/C(=C2\OC(=S)N(C)C2=O)C=Cc2ccccc21 | -7.2% | x | -20.4%
COc1ccc(CCNC(=O)c2c([S-])n(-c3ccc(C)cc3)c3cccc[n+]23)cc1 | x | x | -41.8%
O=C(COc1ncnc2c(Cl)cc(Cl)cc12)N1CCCCC1 | -7.3%[38.3 µM] | -4.5 | -4.0%[46.1 µM]
O=C(O)C[C@H](NC(=O)CP(=O)(O)O)C(=O)O.[NH-][C@@H]1CCCC[C@@H]1[NH-].[Pt] | -0.2% | x | x
O=C(COC(=O)CSc1ccc2ccccc2c1Br)NC1CC1 | 10µM* | x | -46.8%
COc1cc(C(=O)Nc2nc(-c3cc(C)ccc3C)c(C)s2)ccc1OCC(=O)Nc1ccc(F)cc1 | u | 0.1 | u
CCOc1ccc(C(=O)Nc2cccc(NC(=O)c3ccc(C(C)(C)C)cc3)c2)cc1Br | x | -3.5 | x
O=C(Nc1ccc(OC(F)F)c(Cl)c1)Nc1ccc2c(c1)OCO2 | 7.4%[38.3 µM] | -0.8 | -9.3%[46.1 µM]
Cc1cc(/C=C(\C#N)C(=O)NCc2cccs2)c(C)[nH]1 | 14.1% | x | 5.2%
NC(=O)C[C@@H](N)c1nn[nH]n1 | -4.1% | x | x
Cc1ccc(S(=O)(=O)/N=C2/C=C(Sc3ncn[nH]3)C(=O)c3ccccc32)c(C)c1 | 29.9% | x | -33.4%
Oc1ccc(Nc2nc(-c3ccc(Cl)cc3)nc3ccccc23)cc1 | x | 12.4 | x
O=C(c1csnn1)N1CCC2(CCN(Cc3ccccc3)CC2)CC1 | 31.1% | x | x
CC(=O)Oc1ccc(N2C(=O)C3C4C=CC(CO)(O4)C3C2=O)cc1 (centres undefined) | -3.5%[38.3 µM] | 3.7 | -11.6%[46.1 µM]
O=C(Nc1cccc(-c2nc3ncccc3o2)c1)c1sc2cc(Cl)ccc2c1Cl | 11.2µM* | -0.8 | -4.4%[46.1 µM]
CCC(=O)O[C@]1(C(=O)CCl)[C@@H](C)C[C@H]2[C@@H]3CCC4=CC(=O)C=C[C@]4(C)[C@@]3(F)[C@@H](O)C[C@@]21C | 3.9% | x | 2µM*
O=C(COc1ccc2ccccc2c1)NNC(=O)Cc1ccccc1 | u | x | -43.4%
CC(=O)c1sc(NC(=O)COc2ccc(Cl)cc2C)nc1C | x | x | 8.3%[7.67 µM]
C/C(=N\Nc1ncc(Cl)cc1Cl)c1ccccn1 | 17.3% | x | 1.26µM*
COC(=O)c1ccc(C2/C(=C(/O)c3ccc(OC(C)C)cc3)C(=O)C(=O)N2c2cc(C)on2)cc1 (centres undefined) | 10µM* | -15.4 | -6.4%[46.1 µM]
Cn1c(NC(=O)c2ccccc2)c(-c2ccccn2)c(=O)c2ccccc21 | 22.4µM* | 5.5 | 10.9%[46.1 µM]
CC(C)NC(=O)/C(C#N)=C/c1ccc(N(C)C)o1 | x | x | 12.6µM*
Cc1ccc(-c2nc(NC(=O)CSc3nnc(C)s3)ns2)cc1 | 14.1µM* | -13.9 | -5.1%[46.1 µM]
SMILES | IMPase Li inh | IMPase cell inh | NPSR antag
N#C/C(C(=O)NCc1ccco1)=C1/SC=C(c2ccccc2)N1c1ccccc1 | 11.2µM* | x | u
O=S1(=O)CCN2N=C(C34CC5CC(CC(C5)C3)C4)SC2=N1 | 5.8% | x | 15.4%
Cn1c(=O)c2c(nc(Cc3ccccc3)n2CC(=O)O)n(C)c1=O | -6.1% | x | x
CN(NC(=O)c1ccco1)c1nc2ccccc2nc1C(F)(F)F | -0.4% | x | -13.5%
CCc1ccc2n(-c3ccc(OC)cc3)c([S-])c(C(=O)Nc3cc(C)cc(C)c3)[n+]2c1 | x | x | 10µM*
Cc1cc(SCC(=O)O)nc2ccccc12 | -1.3% | x | -11.2%
Nc1c(C(=O)C2CC2)sc2nc(-c3ccccc3)cc(C(F)(F)F)c12 | 12.6µM* | -24.0 | 24.0%[46.1 µM]
Cn1cccc1CC(=O)N/N=C/c1ccc(Cl)c([N+](=O)[O-])c1 | x | x | -12.9%
Br/C(=N\Nc1nn[nH]n1)c1ccncc1 | -0.6% | x | x
N#CC(=C(/N)Sc1ccccc1N)/C(C#N)=C(/N)Sc1ccccc1N | 18.2% | 2.6 | x
C=C(C(=O)c1ccccc1)C(c1ccccc1)C(C)C(=O)c1ccccc1 (centres undefined) | 18.2% | 8.1 | u
O=c1c(-c2ccc(F)cc2)nc2cncnc2n1Cc1ccc(F)cc1 | -6.2% | x | x
O=c1[nH]c2cc3c(cc2cc1CN(CC1CCCO1)S(=O)(=O)c1ccc(Cl)cc1)OCCO3 (centres undefined) | 5.1%[38.3 µM] | -10.2 | u
O=C(Nc1ccc2nc(-c3ccco3)c(-c3ccco3)nc2c1)N1CCCCCC1 | 28.3% | 7.9 | 10µM*

High-throughput results (PubChem BioAssay)
